Measured values taken from PubChem BioAssay (NCATS).
Unmarked numbers belong to inactive results. Calls follow the shape of the dose curve; as a rule, active = well fitted curve in the direction sought with a large enough effect; inconclusive = small, poorly fitted or top-dose-only effect, or effect the other way, or another doubt; inactive = no such curve, though single readings can be large or run the other way.

Assay: Inducers of the Endoplasmic Reticulum Stress Response (ERSR) in human glioma: Validation (AID 504836); also: 0% is about no effect
Settings: human glioma cells, ER stress response reporter; series mostly up to 38.3 µM; activation: at the top concentration
Summary of the method: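 Stably transfected U87-MG human glioma cells carrying a GRP78-based luminescent sensor were seeded at 1000 cells/well, pin-dosed with compounds and incubated 16 h. Luciferase reagent was then added, and end-point luminescence was read after 10 min at room temperature.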
In the case of CN(C)C(=O)Oc1cccc([N+](C)(C)C)c1, the “activation” value is reported as 0.849%.
With CNC[C@H](O)c1ccc(O)c(O)c1 the “activation” value was -2.6%.
In the case of COc1cc2c(cc1OC)-c1cc(=Nc3c(C)cc(C)cc3C)n(C)c(=O)n1CC2, the “activation” value is reported as -1.9%.
With CCCN(CCC)C(=O)C(CCC(=O)O)NC(=O)c1ccccc1 (centres undefined) the “activation” value was 1.66%.
For CC(C)(C)c1ccc(C(O)CCCN2CCC(C(O)(c3ccccc3)c3ccccc3)CC2)cc1 (centres undefined), the “activation” value was -11.4%.
For Brc1c(NC2=NCCN2)ccc2nccnc12, the “activation” value was -1.52%.
In the case of c1ccc([C@H]2CN3CCSC3=N2)cc1, the “activation” value is reported as -0.794%.
For COc1cc(C(=O)OCCCN2CCCN(CCCOC(=O)c3cc(OC)c(OC)c(OC)c3)CC2)cc(OC)c1OC, the “activation” value was 6.01%.
With CN(C)C/C=C(/c1ccc(Br)cc1)c1cccnc1 the “activation” value was -4.95%.
For C[C@]12CCC(=O)C=C1CC[C@@H]1[C@@H]2C(=O)C[C@@]2(C)[C@H]1CC[C@]2(O)C(=O)CO, the “activation” value was -3.79%.
In the case of CC1=C(CC(=O)O)c2cc(F)ccc2/C1=C\c1ccc(S(C)(=O)=O)cc1, the “activation” value is reported as -2.22%.
For C[n+]1cc2c3c(ccc2c2ccc4cc5c(cc4c21)OCO5)OCO3, the “activation” value was -11.7%.
For C=CCc1ccccc1OCC(O)CNC(C)C (centres undefined), the “activation” value was -1.18%.
In the case of Cc1ccc(N(CC2=NCCN2)c2cccc(O)c2)cc1, the “activation” value is reported as 0.0677%.
For CCN(CC)CCOCCOC(=O)C1(c2ccccc2)CCCC1, the “activation” value was -3.67%.
With CCN(CC)CCCC(C)Nc1c2ccc(Cl)cc2nc2ccc(OC)cc12 (centres undefined) the “activation” value was 4.86%.
With COC(=O)[C@@H](N)Cc1ccc(O)c(O)c1 the “activation” value was -1.29%.
With CC(N)C(=O)OC(C)(C)Cc1ccc(Cl)cc1 (centres undefined) the “activation” value was -1.5%.
With CCCCNc1c(C(=O)OCC)c(C)nc2c1cnn2CC the “activation” value was -1.43%.
